In the library only some 1.1% were active in any assay of this set; here they are far more common.
NPSR antag – antagonists of human neuropeptide S receptor cAMP signaling; Q6W5P4; CHO-NPSR cells, cAMP TR-FRET, antagonist mode; Potency, µM (highest dose often 38.3 µM), inactives show at the highest dose activity change, negative = inhibition, most hits filed as inhibitors; 1% of 220,000 active; AID 1461; further: potency means the concentration at half of the fitted maximal effect; on the % scale 0 is the no-effect control and ±100 the full control effect; nearly all actives have a fitted effect of over 50% in size
MBNL1 CUG block – MBNL1-poly(CUG) RNA binding inhibition; AID 2675; Potency, µM (doses to about 57.5 µM), without a hit: at the highest dose activity change, negative = inhibition, most hits filed as inhibitors; 0.036% of 280,000 active; TR-FRET MBNL1-His/biotin-(CUG)12 binding, 665/545 ratio; Q9NR56; active means well fitted inhibition curve with a large enough effect in the signal ratio, with a control signal flat, not every such curve was filed as active; inconclusive means small, poorly fitted or top-dose-only effect, or effect the other way, or a change in a side signal; inactive means no such curve, though single readings can be large or run the other way; the % refers to the signal ratio; further: potency means the concentration at half of the fitted maximal effect; on the % scale 0 is the no-effect control and ±100 the full control effect
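Ratiometric TR-FRET (665 over 545 nm, excitation 340 nm) tracks disruption of MBNL1-His/biotin-(CUG)12 complex after 60 min at room temperature, with compounds at 92 nM to 58 uM final.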
LMNA splice mod – LMNA splicing modulation | AID 1487 | Potency, µM (top dose mostly 46.1 µM), for inactives: at the top dose ratio change, negative = inhibition, usual class: inhibitors | HeLa LMNA splicing GFP/RFP minigene ratio, 48 h | 0.01% of 200,000 active; active means well fitted inhibition curve with a large enough effect in the signal ratio, with a control signal flat, not every such curve was filed as active; inconclusive means small, poorly fitted or top-dose-only effect, or effect the other way, or a change in a side signal; the % refers to the signal ratio; further: potency means the concentration at half of the fitted maximal effect; on the % scale 0 is the no-effect control and ±100 the full control effect
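S3 HeLa cells stably expressing lamin A-EGFP splicing minigene plus DsRed2, 600 cells/well, 48 h compound exposure at 37C. Laser-scanning cytometry; analysed as GFP (500-530 nm)/RFP (575-640 nm) total intensity ratio; 0.5% DMSO vehicle.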
CBFb RUNX1 block – inhibitors of human CBF-beta and RUNX1 interaction | Q01196+Q13951 | AlphaScreen CBFb-His/RUNX1-biotin binding, biochemical | Potency, µM (series often up to 59.8 µM), for the others: at the top dose activity, negative = inhibition, usual class: inhibitors | 230,000 tested, under 10 active | AID 1477; further: % of control where 0% means no effect
Target sequence (Q01196 whole entry, looked up): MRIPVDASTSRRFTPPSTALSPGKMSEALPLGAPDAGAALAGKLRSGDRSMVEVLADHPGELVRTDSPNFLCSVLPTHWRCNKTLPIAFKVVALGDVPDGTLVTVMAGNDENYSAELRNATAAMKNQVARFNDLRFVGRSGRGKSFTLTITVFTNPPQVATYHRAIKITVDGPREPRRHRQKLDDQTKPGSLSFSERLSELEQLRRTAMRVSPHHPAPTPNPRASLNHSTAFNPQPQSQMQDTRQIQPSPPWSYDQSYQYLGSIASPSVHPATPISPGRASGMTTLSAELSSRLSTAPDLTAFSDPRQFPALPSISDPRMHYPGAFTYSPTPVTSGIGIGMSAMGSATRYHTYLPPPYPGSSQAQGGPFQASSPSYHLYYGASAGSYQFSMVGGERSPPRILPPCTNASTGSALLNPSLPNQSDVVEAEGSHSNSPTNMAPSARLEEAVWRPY
Target sequence (Q13951 whole entry, looked up): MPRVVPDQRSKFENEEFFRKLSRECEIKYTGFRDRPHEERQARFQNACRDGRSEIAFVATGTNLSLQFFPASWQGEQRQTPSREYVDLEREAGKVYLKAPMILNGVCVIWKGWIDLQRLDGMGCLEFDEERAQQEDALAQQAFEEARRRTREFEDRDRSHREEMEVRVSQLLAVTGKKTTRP
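CBFb-His/RUNX1-biotin, 30 nM each, preincubated 20 min RT; compound 15 min RT; Ni + streptavidin beads 50 ng each, 90 min RT; AlphaScreen read.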
HttQ103 aggreg – reduces HttQ103-GFP aggregates in PC12 cells. Potency, µM (highest dose often 46.1 µM), without a hit: at the top dose activity change, negative = inhibition, hits mostly inhibitors. 1.1% of 220,000 active. AID 1688. PC12 HttQ103-GFP aggregates, Acumen cytometry, 40 h; further: potency means the concentration at half of the fitted maximal effect; on the % scale 0 is the no-effect control and ±100 the full control effect; nearly all actives have a fitted effect of over 60% in size
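Compounds (qHTS titration) were added to PC12 cells expressing an ecdysone-driven HTT exon 1 Q103–GFP fusion after induction with 100 nM tebufenozide. Aggregate formation was measured as GFP objects in cell lysates.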
HTT ATP protect – protects HTT-Q103 PC12 cells, measured by ATP; PC12 HTT-Q103 induced, cytoprotection, ATP luminescence, 40 h; Potency, µM (titrated, usually from 56.4 µM), for inactives: cytoprotection (ATP increase), usual class: activators; 0.14% of 230,000 active; AID 1471; further: potency means the concentration at half of the fitted maximal effect; % of control where 0% means no effect; nearly all actives have a fitted effect of over 45% in size
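ATP quantification (ATPlite) reports survival of PC12 cells in which tebufenozide, 100 nM final, switches on Htt exon 1 with 103 glutamines linked to GFP; compounds are titrated.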
Numbers without * were called inactive; [ ] = another dose, or the depositor's remark. Unless noted, the call rests on the fitted dose curve; in most records, active means well fitted curve in the direction sought with a large enough effect; inconclusive means small, poorly fitted or top-dose-only effect, or another doubt; inactive means no such curve, though single readings can be large; an effect the other way counts as inactive or inconclusive.

`C[C@]12C=CC(=O)C=C1CC[C@@H]1[C@H]3C[C@@H](O)[C@](O)(C(=O)CO)[C@]3(C)C[C@H](O)[C@]12F` gave HTT ATP protect -7.2%[1.9 µM].
`CCOc1ccc(NC(=O)Nc2ccc3nsnc3c2)cc1` gave NPSR antag -10.1%, MBNL1 CUG block inconclusive, LMNA splice mod inconclusive, CBFb RUNX1 block 9.4%, HttQ103 aggreg -21.2% and HTT ATP protect -20.1%.
Screening O=C(Cn1cc(/C=C\[N+](=O)[O-])c2ccccc21)Nc1ccccc1 returned NPSR antag 12.6µM*, MBNL1 CUG block -13.6%, CBFb RUNX1 block -14.2%, HttQ103 aggreg 12.8%[9.22 µM] and HTT ATP protect 8.5%[10 µM].
`Cc1[nH]n(-c2ccccc2)c(=O)c1N=Nc1nccs1` gave NPSR antag -14.4%[46.1 µM], MBNL1 CUG block inconclusive, LMNA splice mod inconclusive, CBFb RUNX1 block inconclusive, HttQ103 aggreg 11.2µM* and HTT ATP protect -33.2%.
For CCc1cccc2cc(C(O)CNC(C)(C)C)oc12 (configuration not stated) the results were CBFb RUNX1 block -11.0%.
`CC(CO)(CO)N=Cc1cc(I)cc(I)c1O` gave HTT ATP protect -9.7%[10 µM].
For O=C(Nc1ccc(S(=O)(=O)N2CCCCC2)cc1)c1ccncc1 the results were NPSR antag 8.3%[46.1 µM], MBNL1 CUG block 4.0%, LMNA splice mod inconclusive, CBFb RUNX1 block 1.4%, HttQ103 aggreg -27.3% and HTT ATP protect -15.6%[10 µM].
CCCCCOP(=O)(OCCCCC)C1(NS(=O)(=O)c2ccccc2)C=CC(=O)c2ccccc21 (configuration not stated) was read as NPSR antag 10µM*, MBNL1 CUG block -3.3%, LMNA splice mod inconclusive, CBFb RUNX1 block -5.0%, HttQ103 aggreg 4.3% and HTT ATP protect -1.1%.
Cc1ccccc1CN1CCN(CC(=O)NCc2ccccc2)C1=O was read as NPSR antag -9.2%[46.1 µM], MBNL1 CUG block -8.0%, LMNA splice mod 2.6%, CBFb RUNX1 block 7.8%, HttQ103 aggreg -3.0% and HTT ATP protect 4.47µM*.
Nc1ncnc2c1nc(Br)n2[C@@H]1O[C@H]2COP(=O)(O)O[C@@H]2[C@H]1O was read as HTT ATP protect -26.0%[1.9 µM].
`CN(Cc1ccccc1)c1ncnc2ccc(Br)cc12` gave NPSR antag -11.1%[46.1 µM], MBNL1 CUG block 12.5%, LMNA splice mod inconclusive, CBFb RUNX1 block 16.0%, HttQ103 aggreg 0.355µM* and HTT ATP protect -47.6%.
For CCC(=O)N1CCc2cc(S(=O)(=O)Nc3ccc4c(c3)OCCO4)ccc21 the results were NPSR antag -14.6%[46.1 µM], MBNL1 CUG block 2.0%, LMNA splice mod inconclusive, CBFb RUNX1 block -0.1%, HttQ103 aggreg 7.94µM* and HTT ATP protect 25.8%.
`Cc1cc(-c2ccccc2)n(-c2cc(N/N=C/c3ccccc3O)ncn2)n1` gave NPSR antag 14.8%, LMNA splice mod inconclusive, CBFb RUNX1 block inconclusive, HttQ103 aggreg 8.91µM* and HTT ATP protect -88.5%[10 µM].
For NC(=O)C1CCN(CC(=O)Nc2ccccn2)CC1 the results were NPSR antag 0.4%[46.1 µM], MBNL1 CUG block -9.1%, LMNA splice mod 3.3%, CBFb RUNX1 block 9.9%, HttQ103 aggreg 2.24µM* and HTT ATP protect -0.2%.
Screening COc1ccc(/C=C/c2c([N+](=O)[O-])c(=O)n(C)c(=O)n2C)cc1 returned NPSR antag -4.3%, MBNL1 CUG block inconclusive, CBFb RUNX1 block -2.5%, HttQ103 aggreg -19.5% and HTT ATP protect inconclusive.
For COC(=O)c1ccc(N/C(C)=C/C(=O)c2ccc(C)o2)cc1 the results were NPSR antag 0.8%[46.1 µM], MBNL1 CUG block 5.0%, LMNA splice mod 21.0%, CBFb RUNX1 block 8.4%, HttQ103 aggreg 3.98µM* and HTT ATP protect -6.7%.
`COc1ccc(/C=N/Nc2cc(C)nc(-n3nc(C)cc3C)n2)cc1` gave NPSR antag inconclusive, MBNL1 CUG block 1.8%, LMNA splice mod inconclusive, CBFb RUNX1 block -14.7%, HttQ103 aggreg 14.1µM* and HTT ATP protect -7.8%[10 µM].
CCOC(=O)c1ccc(NC(=O)Cn2nc(C)c3nn(-c4ccc(Cl)cc4)c(C)c3c2=O)cc1 was read as LMNA splice mod -17.3%[46 µM].
For C/C(Cl)=C\Cn1c(NCCc2ccccc2)nc2c1c(=O)n(C)c(=O)n2C the results were NPSR antag -10.8%[46.1 µM], MBNL1 CUG block -0.4%, LMNA splice mod inconclusive, CBFb RUNX1 block -4.2%, HttQ103 aggreg 4.47µM* and HTT ATP protect -64.4%.
CC1=C(CO)C(=O)OC([C@@H](C)C2CC[C@H]3C4C[C@H]5O[C@]56[C@@H](O)C=CC(=O)[C@]6(C)C4CC[C@]23C)C1 (some centres not stated) was read as NPSR antag 5.01µM*, MBNL1 CUG block -6.5%, CBFb RUNX1 block 12.4%, HttQ103 aggreg inconclusive and HTT ATP protect 3.55µM*.
For CCc1cccc(C)c1NC(=O)CN1C(=O)C2(SCC(=O)N2c2cc(C)cc(C)c2)c2ccccc21 (configuration not stated) the results were LMNA splice mod -7.9%[46 µM].
CC(C)CCn1c(-c2nonc2N)nc2ccccc21 was read as NPSR antag 0.6%[46.1 µM], MBNL1 CUG block -4.2%, LMNA splice mod -18.8%, CBFb RUNX1 block 12.7%, HttQ103 aggreg 11.2µM* and HTT ATP protect -2.6%[10 µM].
`Cc1ccc(C(=O)C(C)N(C(=O)c2ccc(Cl)cc2Cl)N2C(=O)CCCC2=O)cc1` (configuration not stated) gave NPSR antag 18.8%, MBNL1 CUG block -6.5%, CBFb RUNX1 block -6.2%, HttQ103 aggreg 11.2µM* and HTT ATP protect -33.9%[1.9 µM].
`O=C(COC(=O)c1ccccc1C(=O)c1ccc(Cl)c([N+](=O)[O-])c1)NC1CC1` gave NPSR antag inconclusive, MBNL1 CUG block inconclusive, LMNA splice mod -15.3%[9.22 µM], CBFb RUNX1 block -9.2%, HttQ103 aggreg inconclusive and HTT ATP protect -129.9%.
For COc1ccc(-c2ccc(=O)n(CC(=O)NCCc3ccccc3)n2)cc1 the results were LMNA splice mod 17.2%[46 µM].
Screening O=C(O)Cn1cc(/C=C/[N+](=O)[O-])c2ccccc21 returned NPSR antag -47.8%, MBNL1 CUG block 11.3%, CBFb RUNX1 block -4.7% and HttQ103 aggreg 0.4%.
Screening CCOC(=O)C1=C(c2cccc(Oc3ccccc3)c2)NC(=S)NC1C (configuration not stated) returned NPSR antag inconclusive, MBNL1 CUG block 0.2%, LMNA splice mod inconclusive, CBFb RUNX1 block 3.7%, HttQ103 aggreg 11.2µM* and HTT ATP protect -8.9%.
For CCCCS(=O)(=O)N1CCc2nc(-c3ccccc3)c3c(c2C1)CO[C@@H](C)C3 the results were LMNA splice mod 1.3%[9.22 µM], CBFb RUNX1 block -7.6%[13.1 µM] and HTT ATP protect -7.4%[10 µM].
